Data on 15 compounds can be found in PubChem BioAssay.

The structures appear in SMILES notation. For part of these data: Results with a measured potency or affinity are listed apart. Activity calls are given as the source filed them.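 How the source made its calls, unless noted: active means fluorescence ratio normalized to control raised more than 50% in primary screen plus both repeat runs; inactive means the rest.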

Assay [1] relates to TRPC4 beta (transient receptor potential cation channel C4), mouse. Kind of assay: activators of mouse TRPC4 channel, confirmation, cell-based, Fluo4 calcium, HEK293 TRPC4beta/mu-opioid, duplicates, 10 µM (AID 2426).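 On activation: percent rise of integrated ratio over buffer wells lacking compound which define 0%.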 To be noted: Fluo4 calcium fluorescence, at 10 µM; hits give high values.
In assay [2] the test system is transient receptor potential cation channel C4 beta (TRPC4), mouse. Nature of the assay: activators of mouse TRPC4 channel, confirmation, cell-based, second round, Fluo4, HEK293 TRPC4beta/mu-opioid, 1 µM (AID 2461;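 active means primary screen active and over 50% activation in each of two duplicate runs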). To be noted: Fluo4 calcium fluorescence, at 1 µM; hits give high values.
For assay [3], the system named is TRPC4 (transient receptor potential cation channel C4 beta), mouse. Nature of the assay: positive allosteric modulators of mouse TRPC4, confirmation, cell-based, second round, Fluo-4, HEK293 TRPC4beta/mu-opioid, 1 µM (AID 2554;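 active means primary screen hit whose fluorescence ratio, in both repeats, exceeds the weak agonist control mean by 3 SD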). The settings on record: DAMGO EC20, Fluo-4 calcium flux, at 1 µM; hits give high values. (Calcium flux is commonly read through the fluorescence of an indicator in the cells.)

The subject of assay [4] is TRPC4 beta (transient receptor potential cation channel C4), mouse. Kind of assay: positive allosteric modulators of mouse TRPC4, confirmation, cell-based, Fluo-4, HEK293 TRPC4beta/mu-opioid (AID 2555;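 active means primary screen hit whose calcium fluorescence ratio, in both repeats, exceeds the weak agonist control mean by 3 SD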). The settings on record: DAMGO EC20, Fluo-4 calcium flux, at 10 µM; hits give high values.
In assay [5] the target is Short transient receptor potential channel 4 (Mus musculus) (UniProt Q9QUQ5). Nature of the assay: inhibitors of mouse TRPC4 channel, confirmation, cell-based, Fluo4, HEK293 TRPC4beta/mu-opioid (AID 2636;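 active means calcium signal cut by more than 3 SD below the full-agonist control yet still positive, in both repeats and the earlier primary screen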). The settings on record: DAMGO, Fluo4 calcium flux, at 10 µM; hits give high values.
Assay [6] has the same target. Kind of assay: inhibitors of mouse TRPC4 channel, confirmation, cell-based, second round, Fluo4, HEK293 TRPC4beta/mu-opioid, 1 µM (AID 2637;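 active means calcium signal ratio cut to more than 3 SD under the fully stimulated control mean yet still positive, in both repeats and the primary screen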). To be noted: Fluo4 calcium flux, DAMGO, at 1 µM; hits give high values.
For assay [7] the target is unchanged. Nature of the assay: mouse TRPC4 channel activators, dose response, cell-based, HEK293 TRPC4/mu-opioid, Fluo-4 calcium (AID 434937;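 active means primary screen activator hit with a dose response curve and TRPC4 channel activation at any tested dose; inactive means no activation, no dose response, or not a primary hit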).
The target is the same in assay [8]. Kind of assay: TRPC4 positive allosteric modulators, dose response, cell-based, HEK293 TRPC4/mu-opioid, Fluo-4 calcium, EC20 DAMGO (AID 434941;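 active means earlier screen potentiator hit that boosts the TRPC4 ion channel at some dose, with a dose response; inactive means no potentiation, no dose response, or not a prior hit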;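 further: calcium entry triggered by an EC20 dose of DAMGO at the co-expressed mu-opioid receptor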).
The target is the same in assay [9]. Nature of the assay: mouse TRPC4 channel inhibitors, dose response, cell-based, HEK293 TRPC4/mu-opioid, Fluo-4 calcium (AID 434942;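 active means primary screen inhibitor hit that blocks the TRPC4 channel at some tested dose, yielding a dose curve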).
For assay [10], the target named is Short transient receptor potential channel 6 (Mus musculus) (UniProt Q61143). Nature of the assay: inhibition of mouse TRPC6 channel, confirmation, selectivity assay for TRPC4 inhibitor project, cell-based, HEK293, membrane potential dye, duplicate (AID 434948;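 active means active in primary screen and both duplicates, each dropping signal beyond three positive-control SD with fluorescence still positive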). To be noted: HEK293 TRPC6, membrane potential dye fluorescence, at 10 µM, stimulated with maximal-effect acetylcholine; hits give high values.

Assay [11] has the same target. Kind of assay: activation of mouse TRPC6 channel, confirmation, selectivity assay for TRPC4 activator project, cell-based, HEK293, membrane potential dye, duplicate (AID 434950;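 active means membrane potential signal rise above negative control mean plus 3 SD in both duplicates, also active in the earlier TRPC4 screen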;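 on activation: 0% = buffer only wells and 100% = acetylcholine maximal-effect wells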). The settings on record: HEK293 TRPC6, membrane potential fluorescence, at 10 µM; hits give high values.
For assay [12] the target is unchanged. Kind of assay: TRPC6 potentiation by TRPC4 potentiator hits, confirmation, selectivity assay for TRPC4 potentiator project, HEK293 cells, membrane potential dye, duplicate (AID 434952;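 active means compound raising the membrane signal above positive-control mean plus 3 SD in both repeats, and a primary screen hit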). The settings on record: HEK293 TRPC6, membrane potential dye fluorescence, at 10 µM, maximal acetylcholine added after compound; hits give high values.
For assay [13], the target named is Short transient receptor potential channel 4 (Mus musculus) (UniProt Q9QUQ5). Nature of the assay: calcium flux activators in TRPC4/5HT1a cells, counter-screen for TRPC4 activator project, cell-based, second counter screen, HEK293 TRPC4/5HT1a, Fluo-4 (AID 434977;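 active means calcium signal rise above buffer-control mean plus 5 SD in both duplicates, and also a hit in the primary screen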;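 on activation: plate controls were assay buffer for no effect and maximal serotonin response for full effect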). The settings on record: Fluo-4 calcium flux, at 10 µM; hits give high values.
Assay [14] in a line: calcium flux inhibitors in TRPC4/5HT1a cells, confirmation, counter-screen for TRPC4 inhibitor project, cell-based, second counter screen, HEK293 TRPC4/5HT1a, Fluo-4 (AID 434978;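 active means primary screen active whose calcium signal fell more than 3 SD beyond the full-serotonin control mean in both duplicate plates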;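 further: serotonin given first at submaximal then at maximal dose after compound preincubation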). To be noted: Fluo-4 calcium flux, at 10 µM, serotonin added to trigger calcium flux; hits give high values.
The test system of assay [15] is TRPC4 (mouse), co-expressed with 5HT1a in HEK293. Kind of assay: calcium flux potentiators in TRPC4/5HT1a cells, confirmation, counter-screen for TRPC4 potentiator project, cell-based, second counter screen, HEK293 TRPC4/5HT1a, Fluo-4 (AID 434979;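 active means signal rise over 3 SD above mean of control wells given weak agonist, in both repeats and first screen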). To be noted: Fluo-4 calcium flux, at 10 µM, serotonin added at its EC20 dose; hits give high values.
Assay [16] is described as follows: calcium flux activation in mu-opioid HEK293 cells, confirmation, counter-screen for TRPC4 activator project, cell-based, HEK293 mu-opioid receptor line (AID 449723;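 active means hit in primary screen, with calcium signal over 5 SD above buffer well mean in both duplicates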;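 further: counter screen cells carry the mu-opioid receptor alone and lack TRPC4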). The settings on record: Fluo-4 calcium fluorescence, at 10 µM; hits give high values.
Assay [17] in a line: calcium flux enhancement in mu-opioid HEK293 cells, confirmation, counter-screen for TRPC4 allosteric potentiator project, cell-based, HEK293 mu-opioid receptor line (AID 449724;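 active means calcium signal rise more than 3 SD above the low-dose agonist control mean, in both duplicate plates and the primary screen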;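 further: HEK293 cells carrying mu-opioid receptor only with no TRPC4 channel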). The settings on record: Fluo-4 calcium flux, at 10 µM, compound added before EC20 DAMGO stimulus; hits give high values.

Short transient receptor potential channel 6 (Mus musculus), sequence (Q61143 whole entry, looked up): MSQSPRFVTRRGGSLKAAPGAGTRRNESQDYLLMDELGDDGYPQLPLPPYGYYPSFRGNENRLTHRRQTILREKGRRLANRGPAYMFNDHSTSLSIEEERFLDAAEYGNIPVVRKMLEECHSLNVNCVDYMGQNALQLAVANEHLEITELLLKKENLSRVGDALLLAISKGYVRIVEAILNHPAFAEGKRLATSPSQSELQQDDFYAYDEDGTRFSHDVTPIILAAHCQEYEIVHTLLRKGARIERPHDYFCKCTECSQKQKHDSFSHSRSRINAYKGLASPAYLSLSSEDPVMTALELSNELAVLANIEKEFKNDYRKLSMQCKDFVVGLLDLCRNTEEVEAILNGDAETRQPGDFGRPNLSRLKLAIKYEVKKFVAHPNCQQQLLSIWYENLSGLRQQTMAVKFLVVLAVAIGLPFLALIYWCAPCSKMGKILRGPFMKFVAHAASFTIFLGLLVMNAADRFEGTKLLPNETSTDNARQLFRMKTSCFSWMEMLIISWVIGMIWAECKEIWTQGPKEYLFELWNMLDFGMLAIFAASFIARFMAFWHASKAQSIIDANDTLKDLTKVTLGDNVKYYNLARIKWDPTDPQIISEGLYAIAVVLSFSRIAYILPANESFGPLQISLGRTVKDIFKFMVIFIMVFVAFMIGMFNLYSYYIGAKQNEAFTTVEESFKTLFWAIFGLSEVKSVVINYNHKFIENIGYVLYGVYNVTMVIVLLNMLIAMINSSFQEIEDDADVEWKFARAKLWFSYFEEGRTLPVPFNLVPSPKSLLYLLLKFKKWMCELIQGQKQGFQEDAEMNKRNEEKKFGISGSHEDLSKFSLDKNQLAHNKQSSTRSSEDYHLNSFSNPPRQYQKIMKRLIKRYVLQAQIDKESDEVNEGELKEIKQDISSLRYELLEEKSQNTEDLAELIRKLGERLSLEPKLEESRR
Short transient receptor potential channel 4 (Mus musculus), sequence (Q9QUQ5 whole entry, looked up): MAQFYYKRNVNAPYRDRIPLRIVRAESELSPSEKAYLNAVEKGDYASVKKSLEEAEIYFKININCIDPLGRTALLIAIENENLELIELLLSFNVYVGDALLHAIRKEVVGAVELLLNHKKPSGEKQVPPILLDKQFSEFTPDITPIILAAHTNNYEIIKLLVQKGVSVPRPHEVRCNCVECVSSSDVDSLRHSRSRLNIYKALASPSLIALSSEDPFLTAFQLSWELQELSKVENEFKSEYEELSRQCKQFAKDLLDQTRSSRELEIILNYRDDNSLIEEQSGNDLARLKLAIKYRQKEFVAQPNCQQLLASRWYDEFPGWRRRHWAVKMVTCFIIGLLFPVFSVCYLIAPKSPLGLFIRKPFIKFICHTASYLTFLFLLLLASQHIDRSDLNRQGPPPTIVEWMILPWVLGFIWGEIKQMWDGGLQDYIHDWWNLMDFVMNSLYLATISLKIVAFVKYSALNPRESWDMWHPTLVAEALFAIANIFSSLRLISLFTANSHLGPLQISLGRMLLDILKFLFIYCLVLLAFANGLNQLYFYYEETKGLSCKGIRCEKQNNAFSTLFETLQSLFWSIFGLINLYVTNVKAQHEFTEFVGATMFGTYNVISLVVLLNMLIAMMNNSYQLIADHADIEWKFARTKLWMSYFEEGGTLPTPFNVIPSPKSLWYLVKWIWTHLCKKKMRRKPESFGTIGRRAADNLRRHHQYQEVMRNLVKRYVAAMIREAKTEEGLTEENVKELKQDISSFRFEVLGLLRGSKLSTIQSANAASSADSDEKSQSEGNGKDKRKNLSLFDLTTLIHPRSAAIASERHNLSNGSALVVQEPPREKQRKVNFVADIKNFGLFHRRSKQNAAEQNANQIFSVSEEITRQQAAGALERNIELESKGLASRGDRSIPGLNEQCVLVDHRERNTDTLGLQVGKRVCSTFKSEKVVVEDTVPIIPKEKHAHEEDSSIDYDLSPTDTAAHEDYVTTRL

Consider `COc1ccc(C(=O)c2no[n+]([O-])c2C(=O)c2ccc(OC)cc2)cc1`, for which the outcome in assay [1], in [2], in assay [5], in assay [6], in [7] and in assay [8] was inactive. The result in assay [9], in assay [10], in assay [11], in assay [12], in assay [13] and in assay [14] was inactive. Further, the outcome in assay [16] and in assay [17] was inactive. Further, the potentiation in assay [3] was 9% (active); in assay [4] it was 50% (active); in [15] it was 51.2% (active).

Consider `Cc1cc(C(=O)CN2C(=O)C(=O)N(CC(C)C)C2=O)c(C)n1-c1ccccc1F`, for which the outcome in [1], in assay [2], in [3], in assay [4], in [5] and in [6] was inactive. Further, the outcome in assay [7], in [8], in assay [9], in [10], in [11] and in [12] was inactive. Further, the outcome in assay [13], in assay [14], in assay [16] and in assay [17] was inactive. The potentiation in assay [15] is 35.1% (active).

`O=c1c2ccccc2oc2nc(C3CCCCC3)n(Cc3ccco3)c(=O)c12`: the result in [1], in [2], in assay [5], in assay [6], in assay [7] and in assay [8] was inactive. In addition, the result in assay [9], in assay [10], in assay [11], in assay [12], in assay [13] and in assay [14] was inactive. In addition, the outcome in assay [16] and in assay [17] was inactive. In addition, the potentiation in [3] was 10% (active); in assay [4], 11% (active); in [15], 30.7% (active).

The inhibition is how much of the control response was suppressed. Regarding `Cc1nnc(Sc2cc(NCCCO)c([N+](=O)[O-])c3nonc23)s1`, the result in assay [1], in assay [2], in assay [3], in assay [4], in assay [6] and in [7] was inactive. In addition, the outcome in [8], in assay [9], in assay [10], in [11], in assay [12] and in assay [13] was inactive. Besides, the outcome in assay [14], in assay [15], in [16] and in assay [17] was inactive. For the same compound, in assay [5], the inhibition was 84% (active).

For the compound `CN(C)CCCNc1ncnc2c1cnn2-c1ccccc1`, the outcome in [1], in assay [2], in assay [5], in assay [6], in assay [7] and in [8] was inactive. Besides, the result in [9], in [10], in assay [11], in assay [12], in assay [13] and in assay [14] was inactive. For the same compound, the outcome in assay [16] and in [17] was inactive. The potentiation was 16% (active) in assay [3], 17% (active) in [4] and 28.6% (active) in assay [15].

For the compound `Cc1oc(-c2ccc(Cl)cc2)nc1CS(=O)CC(=O)NCCCN(C)C1CCCCC1` (stereo not given), the result in assay [1], in assay [2], in assay [3], in [4], in [5] and in assay [6] was inactive. For the same compound, the result in [7], in assay [8], in assay [9], in assay [10], in assay [11] and in [12] was inactive. Besides, the result in assay [13], in assay [14], in assay [15], in assay [16] and in assay [17] was inactive.

Regarding `CC(=O)Cc1nsc(NC(=O)c2csc3c2CCCC3)n1`, the outcome in assay [1], in assay [2], in assay [3], in assay [4], in assay [5] and in assay [6] was inactive. In addition, the outcome in assay [7], in assay [8], in assay [9], in [10], in [11] and in assay [12] was inactive. The result in assay [13], in assay [14], in assay [15], in [16] and in assay [17] was inactive.

For the compound `CCN1CCN(c2nc(N)c([N+](=O)[O-])c(Nc3ccc(C)c(C)c3)n2)CC1`, the result in assay [1], in [2], in assay [3], in [4], in assay [5] and in assay [6] was inactive. Also, the result in assay [7], in assay [8], in assay [9], in [10], in [11] and in assay [12] was inactive. Further, the result in [13], in assay [14], in assay [16] and in assay [17] was inactive. Further, in assay [15], the potentiation was 10.5% (active).

Regarding `C/C(=N/Nc1ccnc2cc(Cl)ccc12)c1ccc(N)cc1`, the result in assay [1], in [2], in [3], in [4], in [5] and in assay [6] was inactive. Also, the outcome in assay [7], in assay [8], in [9], in [10], in assay [11] and in assay [12] was inactive. For the same compound, the outcome in assay [13], in [14], in [15], in assay [16] and in assay [17] was inactive.

In the case of `CCOC(=O)c1sc2nc(CC(=O)OC)nc(NCc3ccc(F)cc3)c2c1C`, the result in assay [1], in assay [2], in assay [3], in [4], in assay [5] and in assay [6] was inactive. Besides, the outcome in assay [7], in assay [8], in [9], in [10], in [11] and in assay [12] was inactive. The result in [13], in assay [14], in assay [15], in assay [16] and in [17] was inactive.

For `CC(C)CN(C(=O)COC(=O)CCC(=O)c1ccc(Cl)cc1)c1c(N)n(Cc2ccccc2)c(=O)[nH]c1=O`, the result in assay [1], in assay [2], in [3], in assay [4], in assay [5] and in [6] was inactive. Further, the outcome in assay [7], in assay [8], in assay [9], in assay [10], in [11] and in assay [12] was inactive. The result in assay [13], in assay [14], in assay [15], in assay [16] and in [17] was inactive.

Consider `Cn1c(=O)c2c(nc(CN3CCc4ccccc4C3)n2Cc2ccccc2)n(C)c1=O`, for which the result in [1], in assay [2], in assay [4], in assay [5], in assay [6] and in [7] was inactive. Besides, the result in [8], in [9], in assay [10], in assay [11], in assay [12] and in assay [13] was inactive. For the same compound, the result in assay [14], in [16] and in assay [17] was inactive. For the same compound, the potentiation was 40% (active) in assay [3] and 97.6% (active) in assay [15].

With `CC(C)c1cccc(OCCCCN(C)C)c1`, the result in assay [1], in [2], in assay [5], in assay [6], in [7] and in assay [8] was inactive. Further, the result in assay [9], in assay [10], in [11], in assay [12], in assay [13] and in assay [14] was inactive. The outcome in [16] and in [17] was inactive. Also, the potentiation is 9% (active) in assay [3], 20% (active) in assay [4] and 16.2% (active) in assay [15].

With `O=C(CC1CCCCC1)c1c(O)c2ccccc2oc1=O`, the activation in assay [1] is 151% (active); in assay [11] it was 33.5% (active); in assay [13], 62.5% (active); in assay [16], 30.8% (active). Moreover, the result in [2], in assay [3], in assay [4], in assay [5], in assay [6] and in assay [7] was inactive. For the same compound, the outcome in assay [8], in assay [9], in [10], in assay [12], in [14] and in assay [15] was inactive. Moreover, the outcome in [17] was inactive.

Turning to `CCN(CC)CCNC(=O)c1cc2c(-c3cccc(OC)c3)nn(C)c2s1`, the outcome in [1], in assay [2], in [3], in [4], in assay [5] and in [6] was inactive. The result in assay [7], in assay [8], in [9], in assay [10], in [11] and in [12] was inactive. For the same compound, the outcome in [13], in [14], in [16] and in assay [17] was inactive. For the same compound, in assay [15], the potentiation is 20.8% (active).
